Inconclusive results are not listed. The list shows a part of the results. Calls of active or inactive are those of the source. Unless noted, calls follow the shape of the dose curve; as a rule, active = well fitted curve in the direction sought with a large enough effect; inconclusive = small, poorly fitted or top-dose-only effect, or another doubt; inactive = no such curve, though single readings can be large; an effect the other way counts as inactive or inconclusive.
Experiments:
[1] = S16 Schwann cell PMP22 intronic element firefly luciferase assay (AID 624032);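 also: plate controls were DMSO for no effect and PTC124 positive control mean for full effect; nearly all actives have a fitted effect of over 30% in size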
Outline: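 Rat S16 Schwann cells stably carrying a PMP22 intronic element-driven Fluc reporter were seeded overnight, then exposed to compounds for 24 h at 37 °C. Luminescence was normalized to PTC124 (positive control) and DMSO (0% activity).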

[2] = S16 Schwann cell PMP22 intronic element beta-lactamase assay (AID 624044; calls by dose curve;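 also: 0% = DMSO and -100% = potassium clavulanate positive control; nearly all actives have a fitted effect of over 15% in size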)
Outline: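 Rat S16 Schwann cells with beta-Lac driven by a PMP22 intronic element, compound-treated 24 h at 37 °C. LiveBLAzer FRET B/G read: 460 nm normalized to potassium clavulanate vs DMSO; 535 nm FRET as viability; concentration-effect curves classified.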

7G8 = assay: qHTS profiling for inhibitors of Plasmodium falciparum proliferation (AID 504749); also: nearly all actives have a fitted effect of over 60% in size; also: potency is read from the fitted curve at half-maximal effect;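 as to activity, negative = inhibition: 0% = DMSO vehicle and full inhibition = artemisinin control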; conditions: P. falciparum in erythrocytes, SYBR Green DNA, 72 h; series mostly up to 28.7 µM
Outline: (§1)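 Parasite proliferation within erythrocytes, 72 h exposure. Endpoint: SYBR Green I fluorescence after overnight lysis at room temperature. Controls: 0.29 uM artemisinin, DMSO.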

CP215 = assay: as above; conditions: P. falciparum in erythrocytes, SYBR Green DNA, 72 h; series mostly up to 28.7 µM
Outline: as §1

CP291 = assay: as above; conditions: P. falciparum in erythrocytes, SYBR Green DNA, 72 h; series mostly up to 28.7 µM
Outline: as §1

CP297 = assay: as above; conditions: P. falciparum in erythrocytes, SYBR Green DNA, 72 h; series mostly up to 28.7 µM
Outline: as §1

CP335 = assay: as above; conditions: P. falciparum in erythrocytes, SYBR Green DNA, 72 h; series mostly up to 28.7 µM
Outline: as §1

Dd2 = assay: as above; conditions: P. falciparum in erythrocytes, SYBR Green DNA, 72 h; series mostly up to 28.7 µM
Outline: as §1

GB4 = assay: as above; conditions: P. falciparum in erythrocytes, SYBR Green DNA, 72 h; series mostly up to 28.7 µM
Outline: as §1

JCK = assay: as above; conditions: P. falciparum in erythrocytes, SYBR Green DNA, 72 h; series mostly up to 28.7 µM
Outline: as §1

[3] = target: Ubiquitin carboxyl-terminal hydrolase 1 (Homo sapiens) (UniProt O94782); assay: Inhibitors of USP1/UAF1: Pilot qHTS (AID 504865);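 also: rhodamine fluorescence freed from ubiquitin-rhodamine substrate followed over time; top concentration of the series differs between compounds; % is scaled to controls: 0 for no effect and ±100 for the full control effect; nearly all actives have a fitted effect of over 35% in size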
Sequence of Ubiquitin carboxyl-terminal hydrolase 1 (Homo sapiens) (O94782 whole entry, looked up): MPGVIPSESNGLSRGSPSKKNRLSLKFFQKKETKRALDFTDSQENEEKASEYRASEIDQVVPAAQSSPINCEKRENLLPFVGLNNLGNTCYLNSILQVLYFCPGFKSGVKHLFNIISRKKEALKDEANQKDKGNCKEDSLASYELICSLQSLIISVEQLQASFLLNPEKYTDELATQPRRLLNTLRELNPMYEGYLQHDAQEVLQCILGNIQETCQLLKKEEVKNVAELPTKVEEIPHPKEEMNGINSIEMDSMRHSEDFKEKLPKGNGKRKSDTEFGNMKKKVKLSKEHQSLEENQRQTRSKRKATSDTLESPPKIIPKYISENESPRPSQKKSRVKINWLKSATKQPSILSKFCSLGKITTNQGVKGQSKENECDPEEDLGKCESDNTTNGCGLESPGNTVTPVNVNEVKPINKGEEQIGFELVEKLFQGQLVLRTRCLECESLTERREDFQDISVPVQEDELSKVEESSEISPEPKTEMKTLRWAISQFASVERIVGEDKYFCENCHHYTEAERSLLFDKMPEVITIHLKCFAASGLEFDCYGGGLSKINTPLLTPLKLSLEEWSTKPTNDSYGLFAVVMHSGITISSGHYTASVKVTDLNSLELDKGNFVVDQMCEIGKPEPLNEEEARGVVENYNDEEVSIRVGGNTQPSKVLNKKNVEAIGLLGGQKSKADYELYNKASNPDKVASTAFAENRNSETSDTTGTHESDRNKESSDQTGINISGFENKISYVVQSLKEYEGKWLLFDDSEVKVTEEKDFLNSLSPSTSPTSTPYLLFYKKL
Outline: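 Enzyme-free wells gave the negative control, while test wells held 1nM USP1/UAF1 preincubated with compound for 15 min at room temperature. Ub-Rho at 150nM final started the reaction, and fluorescence at 480/540 nm was recorded kinetically.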

[4] = qHTS profiling for inhibitors of Plasmodium falciparum proliferation (AID 504749); also: nearly all actives have a fitted effect of over 60% in size; also: potency is read from the fitted curve at half-maximal effect;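 as to activity, negative = inhibition: 0% = DMSO vehicle and full inhibition = artemisinin control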; conditions: P. falciparum in erythrocytes, SYBR Green DNA, 72 h, at 28.7 µM (top of the series)
Outline: as §1

AS120 = assay: as above; conditions: P. falciparum in erythrocytes, SYBR Green DNA, 72 h; series mostly up to 28.7 µM
Outline: as §1

ATS189 = assay: as above; conditions: P. falciparum in erythrocytes, SYBR Green DNA, 72 h; series mostly up to 28.7 µM
Outline: as §1

CP237 = assay: as above; conditions: P. falciparum in erythrocytes, SYBR Green DNA, 72 h; series mostly up to 28.7 µM
Outline: as §1

CP247 = assay: as above; conditions: P. falciparum in erythrocytes, SYBR Green DNA, 72 h; series mostly up to 28.7 µM
Outline: as §1

HB3 = assay: as above; conditions: P. falciparum in erythrocytes, SYBR Green DNA, 72 h; series mostly up to 28.7 µM
Outline: as §1

TAB109 = assay: as above; conditions: P. falciparum in erythrocytes, SYBR Green DNA, 72 h; series mostly up to 28.7 µM
Outline: as §1

W2 = assay: as above; conditions: P. falciparum in erythrocytes, SYBR Green DNA, 72 h; series mostly up to 28.7 µM
Outline: as §1

[5] = target: DNA polymerase eta (Homo sapiens) (UniProt Q9Y253); assay: qHTS for Inhibitors of Polymerase Eta: Confirmatory Assay for Cherry-picked Compounds (AID 720502); conditions: Pol eta primer extension, TAMRA/BHQ fluorescence, 10 min; also: potency is read from the fitted curve at half-maximal effect
Sequence of DNA polymerase eta (Homo sapiens) (Q9Y253 whole entry, looked up): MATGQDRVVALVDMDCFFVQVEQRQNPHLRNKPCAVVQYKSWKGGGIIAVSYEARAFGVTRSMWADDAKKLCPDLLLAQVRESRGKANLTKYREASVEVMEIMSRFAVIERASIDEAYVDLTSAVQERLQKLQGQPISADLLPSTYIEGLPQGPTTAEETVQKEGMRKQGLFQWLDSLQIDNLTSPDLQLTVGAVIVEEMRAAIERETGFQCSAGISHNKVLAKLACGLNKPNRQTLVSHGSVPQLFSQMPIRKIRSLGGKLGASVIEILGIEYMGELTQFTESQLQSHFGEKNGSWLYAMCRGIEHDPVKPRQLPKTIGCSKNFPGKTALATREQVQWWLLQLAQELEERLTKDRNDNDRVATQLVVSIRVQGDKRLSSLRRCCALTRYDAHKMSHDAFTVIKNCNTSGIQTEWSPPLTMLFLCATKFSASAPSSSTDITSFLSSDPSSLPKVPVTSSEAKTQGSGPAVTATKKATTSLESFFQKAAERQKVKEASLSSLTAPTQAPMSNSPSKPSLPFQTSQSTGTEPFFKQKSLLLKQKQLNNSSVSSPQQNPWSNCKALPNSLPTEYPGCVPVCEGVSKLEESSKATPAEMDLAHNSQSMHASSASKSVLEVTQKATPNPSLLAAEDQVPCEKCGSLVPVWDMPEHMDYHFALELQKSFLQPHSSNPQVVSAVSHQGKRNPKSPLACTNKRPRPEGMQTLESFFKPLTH
Outline: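 Human Pol eta (10 nM) was preincubated with compounds for 15 min at room temperature before adding 50 nM (final) DNA substrate: primer plus TAMRA reporter strand annealed to a BHQ-2-labeled template. Fluorescence (ex 525/em 598 nm) was read at 0 and 10 min.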

C=C1CC[C@H](O)C/C1=C/C=C1\CCC[C@]2(C)[C@@H]([C@H](C)CCCC(C)C)CC[C@@H]12
inactive: Potency [1] | outcome [2] | Potency (CP215) | Potency (CP291) | Potency (CP297) | Potency (CP335) | Potency (GB4) | Potency (JCK)
active: Potency (7G8) 11.2 µM | Potency (Dd2) 12.6 µM

Oc1cc2c(cc1O)[C@H]1c3ccc(O)c(O)c3OC[C@@]1(O)C2
inactive: Potency [3]

Cc1c(C(=O)O)c(O)cc2c1C(=O)c1c(O)c([C@H]3O[C@H](CO)[C@@H](O)[C@H](O)[C@H]3O)c(O)c(O)c1C2=O
inactive: outcome [2] | activity, negative = inhibition ([4]; parasite line A) 5.98% | activity, negative = inhibition ([4]; parasite line B) 13.4% | Potency (7G8) | Potency (AS120) | Potency (ATS189) | Potency (CP215) | Potency (CP237) | Potency (CP247) | Potency (CP291) | Potency (CP297) | Potency (CP335) | Potency (Dd2) | Potency (GB4) | Potency (HB3) | Potency (JCK) | Potency (TAB109) | Potency (W2)

C=CCn1c(=S)[nH]c2scc(-c3ccco3)c2c1=O
active: Potency [5] 26.9 µM

CC[C@@H](CO)Nc1nc(NCc2ccccc2)c2ncn(C(C)C)c2n1
inactive: Potency [3]

N#Cc1ccccc1CN1C(=O)S/C(=C/c2cccn2-c2cccc(C(=O)O)c2)C1=O
active: Potency [5] 60.1 µM
